38 molecules from PubChem BioAssay (EPA / NIEHS) can be followed below.

By AC50 is commonly meant the midpoint of the concentration-response curve, whichever way the signal moves.

Active and inactive are the calls of the source. Rule for the calls: active = hit-call score of the fitted dose curve at least 0.9, where 1 is the maximum; inactive = score below 0.9.

One experiment can be described thus: ATG_TA_CIS: Attagene CIS-FACTORIAL HepG2 Assay for human TA Basal Promoter (AID 2282964). The note with it: HepG2 Attagene CIS-factorial TA basal promoter reporter; actives raise or lower the signal. In short, it runs like this:
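Cis-factorial format in HepG2: reporters report endogenous factors, not chimeric Gal4 fusions. After 24 h treatment, reporter transcripts were measured by RT-PCR-capillary electrophoresis fluorescence, analysed bidirectionally versus DMSO.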
For the molecule `O=c1cc(-c2ccccc2)oc2ccc3ccccc3c12`, the molecule was called inactive.

As to `O=C(Nc1ccc(Cl)c(Cl)c1)c1cc(Cl)cc(Cl)c1O`, the molecule was called inactive.

`c1ccc2c(c1)CCC2`: the molecule was classed as inactive.

`O=C1Cc2ccccc2N1c1c(Cl)cccc1Cl`: the call was inactive.

As to `Clc1ccc(Nc2nnc(Cc3ccncc3)c3ccccc23)cc1`, the AC50 was 23.2 µM (active).

With `Brc1cc(Br)c(Oc2c(Br)cc(Br)c(Br)c2Br)cc1Br`, the molecule was classed as inactive.

In the case of `C=CC(=O)OCCC(F)(F)C(F)(F)C(F)(F)C(F)(F)C(F)(F)C(F)(F)F`, the result was inactive.

On to `O=C(C=C(O)C(F)(F)F)C(F)(F)F`, for which the call was inactive.

Consider `Nc1cc(Cl)c(-c2cc(Cl)c(N)cc2Cl)cc1Cl`, for which the molecule was called inactive.

As for `CCC(=O)C=Cc1ccc(OC)cc1`, the result was inactive.

For `COC(O)c1ccccc1` (stereo unspecified), the molecule was classed as inactive.

`CC1CCC(C(=O)O)CC1` (stereo unspecified): the molecule was classed as inactive.

As for `CC1CNCC(C)O1` (stereo unspecified), the outcome was inactive.

`Cc1ccc(N=Nc2c(O)ccc3ccccc23)c(C)c1`: the outcome was inactive.

As for `Nc1ccc(O)c(C(=O)O)c1`, the molecule was classed as inactive.

Take `Cc1[nH]nc2c1N=C(c1ccccc1Cl)c1cc([N+](=O)[O-])ccc1N2`: the AC50 is 0.288 µM (active).

`O=C(O)C(=O)O`: the call was inactive.

As for `CCc1cccc(CC)c1N(COC)C(=O)CS(=O)(=O)O`, the outcome was inactive.

For `Clc1ccc2c(Cl)ccnc2c1`, the molecule was called inactive.

Regarding `COC1=CC(=O)C[C@@H](C)[C@]12Oc1c(Cl)c(OC)cc(OC)c1C2=O`, the molecule was called inactive.

As to `O=C(Nc1cccc([N+](=O)[O-])c1)c1cc2ccccc2cc1O`, the outcome was inactive.

As to `CCc1cccc(CC)c1NC(=O)C(=O)O`, the molecule was classed as inactive.

With `O=CC(F)(F)C(F)(F)C(F)(F)F`, the molecule was classed as inactive.

With `CCCCCCc1ccc(N)cc1`, the molecule was classed as inactive.

Regarding `COc1cccc(O)c1`, the result was inactive.

For `FC(F)(F)C1(F)C(F)(F)C(F)(F)C(F)(F)C1(F)F`, the result was inactive.

In the case of `C=CC(=O)OCCC(F)(F)C(F)(F)C(F)(F)C(F)(F)C(F)(F)C(F)(F)C(F)(F)C(F)(F)F`, the molecule was classed as inactive.

`CCCCCc1ccc(O)cc1`: the result was inactive.

As to `O=C1OC(=O)c2cc(-c3ccc4c(c3)C(=O)OC4=O)ccc21`, the molecule was called inactive.

As for `FC(F)(F)C(F)(F)C(F)(F)C(F)(F)I`, the call was inactive.

On to `OCCN1CN(CCO)CN(CCO)C1`, for which the molecule was classed as inactive.

Regarding `Oc1c(Cl)cc(Cl)cc1Sc1cc(Cl)cc(Cl)c1O`, the call was inactive.

`COc1cc([N+](=O)[O-])ccc1N`: the result was inactive.

Turning to `CC(C)(c1ccc(Oc2ccc(N)cc2)cc1)c1ccc(Oc2ccc(N)cc2)cc1`, the molecule was called inactive.

For `CCCC=O`, the result was inactive.

In the case of `CCCCCCCCC(C)=O`, the call was inactive.

As for `NC(C(F)(F)F)C(F)(F)F`, the molecule was classed as inactive.

Regarding `Cc1ccc(C)c(S(=O)(=O)O)c1`, the molecule was classed as inactive.

The nature of the next experiment: ATG_TCF_b_cat_CIS: Attagene CIS-FACTORIAL HepG2 Assay for human T-Cell-Factor with beta-catenin (TCF/b-cat) (AID 2282965). The note with it: HepG2 TCF/beta-catenin cis-reporter transcription, actives raise or lower the signal. In short, it runs like this:
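Endogenous TCF/LEF activity read as reporter transcript level via RT-PCR and capillary electrophoresis fluorescence in transfected HepG2, 24 h exposure; gain or loss of signal fitted against DMSO controls.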
As for `O=c1cc(-c2ccccc2)oc2ccc3ccccc3c12`, the result was inactive.

As to `O=C(Nc1ccc(Cl)c(Cl)c1)c1cc(Cl)cc(Cl)c1O`, the AC50 was 33.4 µM (active).

For `c1ccc2c(c1)CCC2`, the call was inactive.

Regarding `O=C1Cc2ccccc2N1c1c(Cl)cccc1Cl`, the result was inactive.

Take `Clc1ccc(Nc2nnc(Cc3ccncc3)c3ccccc23)cc1`: the AC50 was 11 µM (active).

In the case of `Brc1cc(Br)c(Oc2c(Br)cc(Br)c(Br)c2Br)cc1Br`, the result was inactive.

For `C=CC(=O)OCCC(F)(F)C(F)(F)C(F)(F)C(F)(F)C(F)(F)C(F)(F)F`, the molecule was classed as inactive.

For the molecule `O=C(C=C(O)C(F)(F)F)C(F)(F)F`, the outcome was inactive.

On to `Nc1cc(Cl)c(-c2cc(Cl)c(N)cc2Cl)cc1Cl`, for which the outcome was inactive.

Take `CCC(=O)C=Cc1ccc(OC)cc1`: the outcome was inactive.

`COC(O)c1ccccc1` (stereo unspecified): the call was inactive.

`CC1CCC(C(=O)O)CC1` (stereo unspecified): the call was inactive.

Turning to `CC1CNCC(C)O1` (stereo unspecified), the outcome was inactive.

For the molecule `Cc1ccc(N=Nc2c(O)ccc3ccccc23)c(C)c1`, the call was inactive.

Turning to `Nc1ccc(O)c(C(=O)O)c1`, the molecule was called inactive.

On to `Cc1[nH]nc2c1N=C(c1ccccc1Cl)c1cc([N+](=O)[O-])ccc1N2`, for which the AC50 was 3.71 µM (active).

For the molecule `O=C(O)C(=O)O`, the molecule was called inactive.

Turning to `CCc1cccc(CC)c1N(COC)C(=O)CS(=O)(=O)O`, the molecule was classed as inactive.

On to `Clc1ccc2c(Cl)ccnc2c1`, for which the molecule was classed as inactive.

In the case of `COC1=CC(=O)C[C@@H](C)[C@]12Oc1c(Cl)c(OC)cc(OC)c1C2=O`, the AC50 is 20.4 µM (active).

Turning to `O=C(Nc1cccc([N+](=O)[O-])c1)c1cc2ccccc2cc1O`, the result was inactive.

As for `CCc1cccc(CC)c1NC(=O)C(=O)O`, the result was inactive.

Turning to `O=CC(F)(F)C(F)(F)C(F)(F)F`, the molecule was classed as inactive.

As to `CCCCCCc1ccc(N)cc1`, the concentration at half-maximal activity (AC50) was 5.73 µM (active).

`COc1cccc(O)c1`: the molecule was classed as inactive.

For the molecule `FC(F)(F)C1(F)C(F)(F)C(F)(F)C(F)(F)C1(F)F`, the molecule was called inactive.

As to `C=CC(=O)OCCC(F)(F)C(F)(F)C(F)(F)C(F)(F)C(F)(F)C(F)(F)C(F)(F)C(F)(F)F`, the result was inactive.

With `CCCCCc1ccc(O)cc1`, the result was inactive.

Take `O=C1OC(=O)c2cc(-c3ccc4c(c3)C(=O)OC4=O)ccc21`: the outcome was inactive.

`FC(F)(F)C(F)(F)C(F)(F)C(F)(F)I`: the outcome was inactive.

For `OCCN1CN(CCO)CN(CCO)C1`, the call was inactive.

With `Oc1c(Cl)cc(Cl)cc1Sc1cc(Cl)cc(Cl)c1O`, the molecule was called inactive.

`COc1cc([N+](=O)[O-])ccc1N`: the molecule was called inactive.

As for `CC(C)(c1ccc(Oc2ccc(N)cc2)cc1)c1ccc(Oc2ccc(N)cc2)cc1`, the outcome was inactive.

In the case of `CCCC=O`, the result was inactive.

Turning to `CCCCCCCCC(C)=O`, the result was inactive.

Consider `NC(C(F)(F)F)C(F)(F)F`, for which the outcome was inactive.

Consider `Cc1ccc(C)c(S(=O)(=O)O)c1`, for which the molecule was classed as inactive.
